Results from the supplement of paper PMC3334620.
Over roughly 33,000 sequences, “E-score (-0.5 to 0.5)” has its median near -0.011; the highest 2% begin near 0.28. For the sample, the highest values were picked, then their nearest neighbours and some sequences at random.

The sequences below were run against T1, Gcr1 (UniProt P07261) (assay: PBM E-score (8-mer binding enrichment) (E-score (-0.5 to 0.5)); higher = stronger / more preferred TF binding). Details: protein concentration: 100 nM; construct: GST-full length.
T1 sequence: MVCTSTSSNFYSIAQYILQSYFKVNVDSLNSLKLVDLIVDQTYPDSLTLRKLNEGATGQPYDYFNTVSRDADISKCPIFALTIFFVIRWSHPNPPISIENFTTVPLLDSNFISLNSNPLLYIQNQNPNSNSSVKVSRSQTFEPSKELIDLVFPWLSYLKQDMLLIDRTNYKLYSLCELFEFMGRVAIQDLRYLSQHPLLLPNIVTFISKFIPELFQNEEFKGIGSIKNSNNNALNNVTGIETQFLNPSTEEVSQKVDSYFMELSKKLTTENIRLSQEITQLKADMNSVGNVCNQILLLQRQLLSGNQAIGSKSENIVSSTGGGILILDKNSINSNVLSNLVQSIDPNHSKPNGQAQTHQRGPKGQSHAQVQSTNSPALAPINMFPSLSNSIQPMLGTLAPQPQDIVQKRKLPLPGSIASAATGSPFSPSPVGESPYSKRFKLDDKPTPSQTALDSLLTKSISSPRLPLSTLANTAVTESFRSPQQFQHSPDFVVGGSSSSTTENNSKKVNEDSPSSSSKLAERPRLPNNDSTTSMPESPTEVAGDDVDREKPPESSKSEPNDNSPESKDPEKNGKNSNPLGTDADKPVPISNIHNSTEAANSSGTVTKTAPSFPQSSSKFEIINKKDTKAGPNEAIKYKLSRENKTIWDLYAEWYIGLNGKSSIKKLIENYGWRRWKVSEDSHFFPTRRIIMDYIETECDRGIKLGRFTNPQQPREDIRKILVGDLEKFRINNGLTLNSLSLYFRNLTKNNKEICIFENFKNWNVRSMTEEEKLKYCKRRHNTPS
Procedure, shortened: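 Universal all-10-mer Agilent arrays, fresh or stripped once, were converted to double-stranded form by primer extension. GST-tagged yeast transcription factors from PURExpress in vitro transcription/translation, full-length or DNA-binding domain only, were applied at about 100-200 nM and detected with fluorescent anti-GST. After masliner normalisation, the Universal PBM Analysis Suite scored each ungapped eight-base word together with its reverse complement by E-score.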

Sequence | PBM E-score
CGGCACCG | 0.143
CAACTGGC | 0.0226
AAGCGATC | -0.135
CGGGTTAC | -0.0158
CGAGAGGA | -0.113
CGATGGGC | -0.0735
CAACTTAC | -0.127
ATACGTAA | 0.053
GCAGCTGC | 0.249
GAGGAATC | 0.345
TAAGCCAA | 0.0672
ACAAGATG | 0.294
GGGCACAC | -0.0584
CCGGCAGC | 0.292
ATTCGAAT | 0.0645
AACAATGT | 0.0351
ATAAGTGA | -0.119
TGAGCACA | -0.235
CCCGAACA | -0.00034
AATGGGAA | 0.132
ATTGGAAA | 0.0513
AGGGTCGG | -0.133
ATCGGGAC | 0.0526
CCATGCCG | -0.2
ACGCAGCT | 0.308

Sequence | PBM E-score
AGGCCTAA | -0.0235
GGCCTGCA | -0.237
AATACAAC | 0.0962
GCCTTCAC | -0.0793
AGCAGGAC | -0.0439
ACACGCAC | 0.0159
CCACCCAC | -0.0236
TGCACCCA | 0.151
AAGACGCT | 0.218
AGGGCGCC | 0.399
ATTCCTAG | -0.0289
ACACAAGG | -0.0735
ACTAATGC | 0.0263
ATGATTCA | -0.105
CGGAGCCA | 0.282
CACGCTGA | -0.0481
AGTGGAAA | 0.0918
GACTGTCA | -0.154
AAATAGGA | 0.335
CGCATCGC | -0.0699
AGTGAGAC | -0.352
AGCCCCTA | -0.0303
CACTGGAA | 0.318
AACTGTGC | -0.181
ATAGAGGA | 0.346

Sequence | PBM E-score
GAAGGGAC | -0.279
AATGGTGG | -0.00912
TAGACCTA | -0.0537
ACGGTAGA | 0.138
GAACCCGA | 0.195
GGTGCCCA | 0.382
CACTGGAG | -0.0119
AAATCTGC | 0.0369
GGTTCCAC | 0.305
CTCCAGCC | -0.183
CAAAATTC | 0.306
AGTTGCAA | -0.105
AAGCACCG | 0.0663
CCGCACAC | -0.0537
CCGCAAAA | 0.0921
CTGTGGGC | 0.0855
CGGGTGCA | 0.0724
GAAGCTCC | 0.309
TACAGATA | -0.0799
CAGAGGAA | 0.0251
ACAGGATA | 0.177
CCAAAGGC | -0.185
AAGTGGAG | 0.141
ATAATTAC | 0.0678
TAGAAACA | 0.112

Sequence | PBM E-score
ATTTCGGA | 0.285
GAGTGGCA | -0.0587
ACAGGGAC | 0.107
AATCCAAA | 0.205
CAGGCAGC | 0.285
AGAAGCTG | 0.348
ACTTCCCA | 0.0658
CATTACAG | -0.0702
AAAACGCT | -0.0686
AGCCTCTA | 0.0722
GACCATAC | 0.159
GATGCCCA | 0.378
ATGGTTCC | 0.0654
CAGCTGGG | -0.0114
GTTAAAAC | -0.0162
CTACAGGA | 0.204
CCAAGCCG | -0.0556
AATGGAAC | 0.154
CCGGATTA | -0.0163
CGGCAACA | 0.206
AAGGACGC | 0.256
CCGGCAGG | -0.253
CGGAATCC | 0.417
GATTTCAC | -0.0263
ACCCCGCC | 0.0633

Sequence | PBM E-score
ACGGTTCC | 0.0629
CAAAGAAG | 0.184
GACTTTCA | 0.0748
CGGATCCG | 0.212
AGGGAAGC | 0.281
AACTGCCT | -0.0496
AAGTCTCG | -0.336
GAGAAGCA | 0.111
CAGCTTCA | 0.0949
CCGTCCAA | 0.13
AGGTTGCG | 0.136
CCTTCTCA | -0.156
CTTTAGGA | 0.249
CAGTGCCA | -0.0969
AGAGCAGG | 0.0116
GCTACCAC | 0.323
CCCACTTA | 0.0227
AGGCGCAT | 0.0287
AACATTTC | -0.0184
ACCGAGTC | -0.306
CGCATCTA | 0.204
AGTTCCAC | 0.0854
AGCTGGCA | 0.0163
GCCTCCAC | -0.0325
CCATATCG | 0.05

Sequence | PBM E-score
TCGGTGAA | -0.0389
AGGGCGCA | -0.0301
GAGTCCCA | 0.313
ACTCGTTC | -0.0676
CTTCCTAC | 0.18
GAGGATGC | 0.423
AAGCTTCA | -0.0647
CCGAAGGC | -0.158
TAGTGGCA | 0.289
CGGCGCCA | 0.308
ATTAGACC | -0.13
CCAGAATA | 0.283
GAACGCTA | -0.111
AAGAAGAC | 0.0399
CCCACGAG | -0.0381
AAGGCTGA | -0.141
ACTGTGCT | -0.231
GATGCCCC | 0.248
CGTATCTA | 0.0661
ATGTCTAA | -0.0649
GCGTATAC | 0.156
AGGCTCGC | -0.213
CCAGCCAA | -0.11
CTTGGTGC | 0.116
AGGGATTC | 0.276

Sequence | PBM E-score
ATAGACGC | 0.377
GTGGGGTA | 0.286
CAAAGACC | 0.00996
CAGGCCCG | -0.263
CTTACCCC | -0.052
AGTGGCAA | 0.088
GCACCCAA | 0.303
GAGGACGC | 0.289
ACTTCATG | 0.0318
ATGACATA | 0.127
CCAGATTA | 0.233
AATACCAC | 0.097
CTAGTGGC | 0.106
GCGGACTA | -0.12
CCTCAGAC | -0.19
GCGGCGGA | 0.0513
TGCTGGAA | 0.136
ATTAGGCG | 0.309
AGCTGCCT | 0.32
AATTTACT | 0.155
AGGTGCCG | 0.22
AGGATCCT | 0.301
AAGACGCC | 0.349
GAACGACC | -0.165
ATGGAAGC | 0.344

Sequence | PBM E-score
AGGCATCC | 0.387
AGCCGTGG | -0.108
ATAGGAAA | -0.0777
AATCGCAA | 0.0343
TCAAAACA | 0.0365
CAGGAACA | -0.125
CCGCCCTA | -0.0561
AGAGTGGG | 0.177
CATGCGGC | -0.0307
CTGCGACA | -0.106
AAGGCCTT | -0.343
AGTTTCAT | 0.116
CCATTTAC | 0.0873
CAGAACCC | 0.208
GAAGCCGA | 0.401
ACCTGAGA | -0.038
ATCCCCAA | 0.0543
GCGTCCCC | 0.304
CGGGTTCC | 0.411
CACGGAAC | 0.0756
ACCTATAG | 0.161
GCGCAGAC | -0.167
AAAGCGCG | -0.0766
GATACGCA | 0.247
AGTCGGAC | -0.093

Sequence | PBM E-score
CTAGACCC | -0.0797
ATGTTGTA | 0.104
AGGAAGTG | 0.213
TACCGTGA | 0.0127
GTCCGTAA | 0.215
ACCGCCTC | -0.14
GACTGGAA | 0.325
TCCCACGA | 0.244
GGACGCAC | 0.127
CAGAGAAA | -0.0752
GGATCCCC | 0.362
CTGGCGCA | -0.119
CCGCATCG | -0.0819
CGCGCCGA | 0.0709
TATCTCGA | -0.115
ATACCTGC | 0.115
GAAAGAGA | -0.038
CTGGTTCC | 0.34
AGTCTGTA | -0.152
GAGGAAAC | -0.104
AGAAGTTA | 0.0491
